This test in a line: blockers of AIP-driven agr signalling in S. aureus – RNAIII-GFP reporter, flow cytometry, primary screen (AID 527).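 Also: 0% = AIP-stimulated control and 100% = unstimulated bacteria without AIP.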 The following applies: S. aureus RN6390 RNAIII-GFP reporter, AIP-induced, flow cytometry 3 h, at 2 µM, stronger effect = higher value. For orientation: In flow cytometry, cells or beads pass a laser one at a time.
Where [1] appears, read: measured here: inhibition of GFP MFI.

Results on 51 molecules are retold here after PubChem BioAssay AID527 (NMMLSC, 2006).

By inhibition is commonly meant the relative decrease from the control value, in per cent.

Out of some 24,000 compounds screened, about 65 (0.3%) were called active.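 The calls were made as follows: active = share of bacteria positive for the green fluorescent reporter and its mean brightness both inhibited by 50% or more; inactive = the rest, inconclusive results apart.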 The sample as a whole holds a higher share of actives than the screen did.

With `Cc1cccc(CC(=O)Nc2c3c(nn2-c2cccc(Cl)c2)CS(=O)C3)c1` (configuration not stated), the inhibition is 1.2% (inactive). Further, the inhibition under setting [1] turned out to be 3.3%.

Consider `C=CCSc1nnc(Cn2c(=O)sc3ccccc32)n1C`, for which the inhibition is 24.2% (inactive). Besides, the inhibition under setting [1] stood at 43.3%.

Take `Cc1c(NC(=O)C(C)OC(=O)c2cc3c4ccccc4n(C)c3s2)c(=O)n(-c2ccccc2)n1C` (configuration not stated): the inhibition is 0.6% (inactive). In addition, the inhibition under setting [1] is 3.3%.

Regarding `CCOCCCN1C(=O)CN(C2CCCCC2)C(=O)C1c1ccc(OCC)c(OC)c1` (configuration not stated), the inhibition was 0.8% (inactive). The inhibition under setting [1] was 4.3%.

`CC1CCCCN1S(=O)(=O)c1ccc(C(=O)Nc2nnc(-c3cccs3)o2)cc1` (configuration not stated): the inhibition was 65.9% (active). The inhibition under setting [1] turned out to be 62.3%.

Turning to `CCc1ccc(N2CC(C(=O)NC3=NCCS3)CC2=O)cc1` (configuration not stated), the inhibition was -0.9% (inactive). The inhibition under setting [1] was -2.9%.

Turning to `Cn1c(=O)[nH]c(=O)c2c1nc(NCCCn1ccnc1)n2Cc1cccc(Br)c1`, the inhibition was -0.5% (inactive). Also, the inhibition under setting [1] is -1.6%.

Regarding `COc1ccc(-n2ncc3c(N4CCCc5ccccc54)ncnc32)cc1`, the inhibition is -3.1% (inactive). Further, under setting [1], the inhibition is -2.2%.

On to `COc1ccc(NC(=O)CCNC(=O)Cn2ccc3ccccc3c2=O)c(OC)c1`, for which the inhibition was -1.1% (inactive). The inhibition under setting [1] was -13.6%.

For `COc1cccc(N2CCN(C3CC(=O)N(c4ccc(Cl)cc4)C3=O)CC2)c1` (configuration not stated), the inhibition is -2.7% (inactive). Besides, the inhibition under setting [1] was -50.4%.

Take `CCCCC(=O)Nc1cc(C)c2c(=O)oc3ccccc3c2n1`: the inhibition is 43.3% (inactive). The inhibition under setting [1] turned out to be 69.9%.

With `COc1cccc(N(C(=O)c2ccn[nH]2)C2(C(=O)Nc3c(C)cccc3C)CCCCC2)c1`, the inhibition was 5.5% (inactive). Further, under setting [1], the inhibition is -8%.

With `COc1ccccc1N1CCN(C(=O)c2cc(-c3ccc(Cl)c(Cl)c3)on2)CC1`, the inhibition is 0.6% (inactive). Also, the inhibition under setting [1] came to 12%.

`COc1cc2[nH]c(=S)n(Cc3ccc(C)o3)c(=O)c2cc1OC`: the inhibition was 2% (inactive). Moreover, under setting [1], the inhibition was 9.8%.

Consider `COc1ccc(C2OC(=O)CC2C(=O)NC(C)C)cc1` (configuration not stated), for which the inhibition was -1% (inactive). Under setting [1], the inhibition is -15.8%.

For the molecule `Cc1noc(COc2ccccc2OCC(O)CNC(C)(C)C)n1` (configuration not stated), the inhibition is -0.1% (inactive). Also, the inhibition under setting [1] came to 0.9%.

On to `COc1c(F)c(F)c(C(=O)O)c(Nc2ccccc2C)c1F`, for which the inhibition was -1.7% (inactive). The inhibition under setting [1] is -14%.

In the case of `CCOC(=O)N1CCN(C(=O)c2cnc3n(c2=O)CCS3)CC1`, the inhibition was -0.4% (inactive). Also, the inhibition under setting [1] came out at 7.7%.

`CCc1nnc(NC(=O)c2ccc(S(=O)(=O)NC3CCCCC3)cc2)s1`: the inhibition is 0.3% (inactive). In addition, the inhibition under setting [1] was 4.5%.

On to `CC1CCC(NS(=O)(=O)c2ccc3c(c2)n(C)c(=O)c(=O)n3C)CC1` (configuration not stated), for which the inhibition was -0.4% (inactive). The inhibition under setting [1] turned out to be 12.3%.

Consider `COC(=O)Nc1ccc(S(=O)(=O)N(C)CC(F)(F)C(F)F)cc1`, for which the inhibition was -3.8% (inactive). Further, under setting [1], the inhibition was -5.8%.

Turning to `COc1ccc(OC)c(C2N(c3ccccn3)C(=O)C3CCCN32)c1` (configuration not stated), the inhibition is -2.2% (inactive). Further, the inhibition under setting [1] is -7.1%.

Consider `COc1cccc(N2CCN(C(=O)C3CCCN(S(=O)(=O)c4cnc[nH]4)C3)CC2)c1` (configuration not stated), for which the inhibition was -1.3% (inactive). The inhibition under setting [1] was -0.6%.

For the molecule `COc1ccc(C2CC(c3ccc(C)cc3)Nc3ncnn32)cc1` (configuration not stated), the inhibition is -0.4% (inactive). Moreover, the inhibition under setting [1] turned out to be 12.6%.

For the molecule `C=CCSc1nc2c(c(=O)[nH]1)C(C(C)C)C(C#N)=C(N)O2` (configuration not stated), the inhibition is 2.6% (inactive). The inhibition under setting [1] is 27.2%.

On to `COCCCNC(=O)CSc1nc2ccc(N3CCOCC3)cc2c(=O)n1CCc1ccccc1`, for which the inhibition is 10.2% (inactive). For the same molecule, under setting [1], the inhibition was 33.4%.

Take `O=C(NC1=NCCS1)[C@H](Cc1ccccc1)N1C(=O)c2ccccc2C1=O`: the inhibition was -2% (inactive). For the same molecule, the inhibition under setting [1] was -7.9%.

`CCn1cc(C(=O)N2CC=C(c3ccccc3)CC2)c(=O)c2ccc(C)nc21`: the inhibition was 17.2% (inactive). For the same molecule, the inhibition under setting [1] is 30.6%.

Take `CN(C)CCCn1c(N)c(C#N)c2nc(C#N)c(C#N)nc21`: the inhibition is -1% (inactive). Moreover, the inhibition under setting [1] was 1.8%.

Turning to `CC(C)N1C(=O)C2C(C(=O)NC3CCCCC3)C3C=CC2(O3)C1C(=O)NC1CCCC1` (configuration not stated), the inhibition was -2.6% (inactive). Besides, the inhibition under setting [1] is -16.1%.

With `Cc1cccc(N2CCN(C(=O)C3CCN(S(=O)(=O)c4cnc[nH]4)CC3)CC2)c1C`, the inhibition was -9.8% (inactive). Moreover, the inhibition under setting [1] was -17%.

As for `CC1CC(C)CN(CC(=O)Nc2ccc(S(N)(=O)=O)cc2)C1` (configuration not stated), the inhibition is -0.3% (inactive). Besides, the inhibition under setting [1] was -0.4%.

Regarding `CCOc1ccc(CNC(=O)C2CCC(=O)N2C2CCCC2)cc1OC` (configuration not stated), the inhibition is 3.8% (inactive). Further, under setting [1], the inhibition is 11.6%.

With `CC(=O)NCC(=O)N(C)C(C(=O)Nc1ccc2c(c1)OCCO2)c1ccccc1` (configuration not stated), the inhibition was 0.7% (inactive). Besides, the inhibition under setting [1] is 7.7%.

As for `O=C(CN1CCN(S(=O)(=O)c2ccc(F)cc2)CC1)Nc1ccccc1F`, the inhibition is 11.5% (inactive). In addition, the inhibition under setting [1] came out at 16.5%.

For `Cc1cc(Nc2cccc(C)c2C)n2ncnc2n1`, the inhibition was 0% (inactive). Moreover, the inhibition under setting [1] is 1.4%.

As to `O=C(c1ccco1)N1CCN(C(=O)c2ccc(COc3ccc(F)cc3)o2)CC1`, the inhibition was 2.8% (inactive). Further, the inhibition under setting [1] turned out to be 8%.

Regarding `COc1ccc(N2CCN(C(=O)CNC(=O)c3ccc(C(C)(C)C)cc3)CC2)cc1`, the inhibition is -5.2% (inactive). Moreover, under setting [1], the inhibition was found to be -22.7%.

As for `CCOC(=O)C1CCN(C(=O)C2CCN(S(=O)(=O)c3c(C)noc3C)CC2)CC1`, the inhibition was -1.5% (inactive). Moreover, under setting [1], the inhibition was -40%.

For the molecule `CC(=O)NC(Cc1ccc(F)cc1)C(=O)O` (configuration not stated), the inhibition was -5.3% (inactive). The inhibition under setting [1] was -7.6%.

As for `Cc1ccc(NC(=O)CSc2nnc(-c3cnccn3)n2Cc2ccco2)cc1C`, the inhibition was -0.7% (inactive). Moreover, the inhibition under setting [1] is -6.3%.

On to `CCCCN(C)C(=O)c1ccc2c(c1)N(CC)C(=O)c1ccccc1S2(=O)=O`, for which the inhibition was -3% (inactive). The inhibition under setting [1] was -32.6%.

In the case of `CCN(Cc1nc2ccccc2c(=O)[nH]1)Cc1cc(=O)oc2cc(C)c(C)cc12`, the inhibition was 4.2% (inactive). Further, the inhibition under setting [1] is 13.1%.

For `O=C(C(Cc1ccccc1)n1cccc1)N1CCN(C2CCCCC2)CC1` (configuration not stated), the inhibition was -0.8% (inactive). In addition, the inhibition under setting [1] is -1.7%.

Regarding `CCN(CC)C(=O)CCC(=O)Nc1ccc(C(=O)OC)cc1`, the inhibition was 0.7% (inactive). For the same molecule, the inhibition under setting [1] worked out at 0%.

`O=C(Nc1ccncc1)c1cc2ccccc2o1`: the inhibition was 0% (inactive). Moreover, the inhibition under setting [1] was 2.6%.

Turning to `CC(C)(C)n1nc2c(c1NC(=O)c1ccc(S(=O)(=O)N3CCCC3)cc1)CS(=O)C2` (configuration not stated), the inhibition is -6.3% (inactive). Moreover, the inhibition under setting [1] amounted to -9.9%.

On to `COc1cccc(OCC(O)CN2CCN(CCO)CC2)c1` (configuration not stated), for which the inhibition was -2% (inactive). Also, the inhibition under setting [1] was -8.9%.

On to `CCOc1cc(/C=N/n2cnnc2)c(Br)cc1O`, for which the inhibition was -1.6% (inactive). The inhibition under setting [1] was -8.8%.

Regarding `Cc1ccc(S(=O)(=O)N2C3C=CC(C3)C2C(=O)O)cc1` (configuration not stated), the inhibition is -5.7% (inactive). Moreover, the inhibition under setting [1] was -28.5%.

For the molecule `CCCOC(=O)c1cc2ccccc2oc1=O`, the inhibition was 3.4% (inactive). The inhibition under setting [1] came out at 8.3%.
